Laboratory results taken from paper PMC12820563, “FoxP3 forms a head-to-head dimer in vivo and stabilizes its multimerization on adjacent microsatellites”.
Whole data set: some 16,000 sequences, median “rpm ratio (pull-down/input)” near 0.94, cut for the highest 2% near 1.7. The sample as a whole holds a higher share of the highest values than the screen did.

Each sequence was assayed against T1, MBP-FoxP1dN (Mus musculus, UniProt P58462 326-579) (assay: PD-seq (MBP pull-down with sequencing); 20 mM Tris-HCl pH 7.5, 100 mM NaCl, 1.5 mM MgCl2, 0.4 uM protein, 0.1 uM dsDNA library, 30 min, room temperature, amylose pull-down; high values mean tight binding). Conditions: protein: recombinant; tags: His6-MBP; chain copies: 2; dsDNA, one strand shown.
T1 sequence: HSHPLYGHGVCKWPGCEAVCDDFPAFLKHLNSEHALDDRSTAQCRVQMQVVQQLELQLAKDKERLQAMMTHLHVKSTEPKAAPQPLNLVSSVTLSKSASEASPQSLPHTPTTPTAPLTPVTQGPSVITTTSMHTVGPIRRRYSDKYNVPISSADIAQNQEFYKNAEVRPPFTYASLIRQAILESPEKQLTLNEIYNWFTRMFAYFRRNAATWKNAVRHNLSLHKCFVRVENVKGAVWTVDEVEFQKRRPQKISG
Summary of the method: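 Binding is the reads-per-million enrichment of pull-down relative to input, pooled across replicates. For this, 0.4 µM His6-MBP-tagged mouse FoxP3 or FoxP1 fragment lacking the N-terminus, made in E. coli, was incubated with 0.1 µM Klenow-filled double-stranded degenerate DNA library for 30 min at room temperature in Tris pH 7.5 buffer with NaCl and MgCl2. Complexes bound to amylose resin were washed three times before proteinase K released the DNA for PCR barcoding and Illumina sequencing.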

Point of comparison: “GATGATTGTTCTCCCAGCTGATGAATTGTGCCTGTCGAGTAAACAAATTTTCCTAATCTTTCTGTTCAAGCGCCATCTAC”, binding signal 0.964 RPM ratio (pull-down/input). Against it:
- GATGATTGTTCTCCCAGCTGATGAATTCTCTCGCTCGAGTAAACAAATTTTCCTAATCTTTCTGTTCAAGCGCCATCTAC — lower, 0.825 RPM ratio (pull-down/input)
- GATGATTGTTCTCCCAGCTGATGAATTCTACCCCTCGAGTAAACAAATTTTCCTAATCTTTCTGTTCAAGCGCCATCTAC — lower, 0.797 RPM ratio (pull-down/input)
- GATGATTGTTCTCCCAGCTGATGAATTGCGATAATCGAGTAAACAAATTTTCCTAATCTTTCTGTTCAAGCGCCATCTAC — higher, 1.43 RPM ratio (pull-down/input)
- GATGATTGTTCTCCCAGCTGATGAATTTGTATCATCGAGTAAACAAATTTTCCTAATCTTTCTGTTCAAGCGCCATCTAC — higher, 1.51 RPM ratio (pull-down/input)
- GATGATTGTTCTCCCAGCTGATGAATTTGCTGTATCGAGTAAACAAATTTTCCTAATCTTTCTGTTCAAGCGCCATCTAC — higher, 1.16 RPM ratio (pull-down/input)
- GATGATTGTTCTCCCAGCTGATGAATTTGTTGTATCGAGTAAACAAATTTTCCTAATCTTTCTGTTCAAGCGCCATCTAC — higher, 2.21 RPM ratio (pull-down/input)
- GATGATTGTTCTCCCAGCTGATGAATTTTTTGTATCGAGTAAACAAATTTTCCTAATCTTTCTGTTCAAGCGCCATCTAC — higher, 1.26 RPM ratio (pull-down/input)
- GATGATTGTTCTCCCAGCTGATGAATTGTTTGTATCGAGTAAACAAATTTTCCTAATCTTTCTGTTCAAGCGCCATCTAC — higher, 2.64 RPM ratio (pull-down/input)
- GATGATTGTTCTCCCAGCTGATGAATTTGATGTATCGAGTAAACAAATTTTCCTAATCTTTCTGTTCAAGCGCCATCTAC — higher, 1.25 RPM ratio (pull-down/input)
- GATGATTGTTCTCCCAGCTGATGAATTCCGCCTATCGAGTAAACAAATTTTCCTAATCTTTCTGTTCAAGCGCCATCTAC — lower, 0.791 RPM ratio (pull-down/input)
- GATGATTGTTCTCCCAGCTGATGAATTTGGGGTGTCGAGTAAACAAATTTTCCTAATCTTTCTGTTCAAGCGCCATCTAC — lower, 0.832 RPM ratio (pull-down/input)
- GATGATTGTTCTCCCAGCTGATGAATTGGTTGTATCGAGTAAACAAATTTTCCTAATCTTTCTGTTCAAGCGCCATCTAC — higher, 1.3 RPM ratio (pull-down/input)
- GATGATTGTTCTCCCAGCTGATGAATTGTTGGTATCGAGTAAACAAATTTTCCTAATCTTTCTGTTCAAGCGCCATCTAC — higher, 1.92 RPM ratio (pull-down/input)
- GATGATTGTTCTCCCAGCTGATGAATTTTTGGTATCGAGTAAACAAATTTTCCTAATCTTTCTGTTCAAGCGCCATCTAC — higher, 1.09 RPM ratio (pull-down/input)
- GATGATTGTTCTCCCAGCTGATGAATTATTGGTATCGAGTAAACAAATTTTCCTAATCTTTCTGTTCAAGCGCCATCTAC — higher, 1.55 RPM ratio (pull-down/input)
- GATGATTGTTCTCCCAGCTGATGAATTATCGGTATCGAGTAAACAAATTTTCCTAATCTTTCTGTTCAAGCGCCATCTAC — higher, 1.02 RPM ratio (pull-down/input)
- GATGATTGTTCTCCCAGCTGATGAATTGGTATTATCGAGTAAACAAATTTTCCTAATCTTTCTGTTCAAGCGCCATCTAC — higher, 1.9 RPM ratio (pull-down/input)
- GATGATTGTTCTCCCAGCTGATGAATTGTGTGCCTCGAGTAAACAAATTTTCCTAATCTTTCTGTTCAAGCGCCATCTAC — higher, 1.14 RPM ratio (pull-down/input)
- GATGATTGTTCTCCCAGCTGATGAATTGCGATGCTCGAGTAAACAAATTTTCCTAATCTTTCTGTTCAAGCGCCATCTAC — higher, 1.2 RPM ratio (pull-down/input)
- GATGATTGTTCTCCCAGCTGATGAATTCCGAGAGTCGAGTAAACAAATTTTCCTAATCTTTCTGTTCAAGCGCCATCTAC — lower, 0.749 RPM ratio (pull-down/input)
- GATGATTGTTCTCCCAGCTGATGAATTCATCGTCTCGAGTAAACAAATTTTCCTAATCTTTCTGTTCAAGCGCCATCTAC — lower, 0.784 RPM ratio (pull-down/input)
- GATGATTGTTCTCCCAGCTGATGAATTCAGGTTCTCGAGTAAACAAATTTTCCTAATCTTTCTGTTCAAGCGCCATCTAC — lower, 0.857 RPM ratio (pull-down/input)
- GATGATTGTTCTCCCAGCTGATGAATTCCTCAGATCGAGTAAACAAATTTTCCTAATCTTTCTGTTCAAGCGCCATCTAC — lower, 0.761 RPM ratio (pull-down/input)
- GATGATTGTTCTCCCAGCTGATGAATTCATAAACTCGAGTAAACAAATTTTCCTAATCTTTCTGTTCAAGCGCCATCTAC — higher, 1.07 RPM ratio (pull-down/input)
- GATGATTGTTCTCCCAGCTGATGAATTTGTTGCATCGAGTAAACAAATTTTCCTAATCTTTCTGTTCAAGCGCCATCTAC — higher, 1.84 RPM ratio (pull-down/input)
- GATGATTGTTCTCCCAGCTGATGAATTTTTTGCATCGAGTAAACAAATTTTCCTAATCTTTCTGTTCAAGCGCCATCTAC — higher, 1.45 RPM ratio (pull-down/input)
- GATGATTGTTCTCCCAGCTGATGAATTGTTTGCATCGAGTAAACAAATTTTCCTAATCTTTCTGTTCAAGCGCCATCTAC — higher, 2.26 RPM ratio (pull-down/input)
- GATGATTGTTCTCCCAGCTGATGAATTTGCAGCATCGAGTAAACAAATTTTCCTAATCTTTCTGTTCAAGCGCCATCTAC — higher, 1.09 RPM ratio (pull-down/input)
- GATGATTGTTCTCCCAGCTGATGAATTCTTTGCATCGAGTAAACAAATTTTCCTAATCTTTCTGTTCAAGCGCCATCTAC — higher, 1.26 RPM ratio (pull-down/input)
- GATGATTGTTCTCCCAGCTGATGAATTATTTGCATCGAGTAAACAAATTTTCCTAATCTTTCTGTTCAAGCGCCATCTAC — higher, 1.89 RPM ratio (pull-down/input)
- GATGATTGTTCTCCCAGCTGATGAATTATTGCCATCGAGTAAACAAATTTTCCTAATCTTTCTGTTCAAGCGCCATCTAC — higher, 1.24 RPM ratio (pull-down/input)
- GATGATTGTTCTCCCAGCTGATGAATTATTGCAATCGAGTAAACAAATTTTCCTAATCTTTCTGTTCAAGCGCCATCTAC — higher, 1.49 RPM ratio (pull-down/input)
- GATGATTGTTCTCCCAGCTGATGAATTTGCATGATCGAGTAAACAAATTTTCCTAATCTTTCTGTTCAAGCGCCATCTAC — higher, 1.05 RPM ratio (pull-down/input)
- GATGATTGTTCTCCCAGCTGATGAATTCCCCTCTTCGAGTAAACAAATTTTCCTAATCTTTCTGTTCAAGCGCCATCTAC — lower, 0.821 RPM ratio (pull-down/input)
- GATGATTGTTCTCCCAGCTGATGAATTCTCAGGGTCGAGTAAACAAATTTTCCTAATCTTTCTGTTCAAGCGCCATCTAC — lower, 0.745 RPM ratio (pull-down/input)
- GATGATTGTTCTCCCAGCTGATGAATTTCGCAAGTCGAGTAAACAAATTTTCCTAATCTTTCTGTTCAAGCGCCATCTAC — lower, 0.831 RPM ratio (pull-down/input)
- GATGATTGTTCTCCCAGCTGATGAATTAGGAACGTCGAGTAAACAAATTTTCCTAATCTTTCTGTTCAAGCGCCATCTAC — lower, 0.882 RPM ratio (pull-down/input)
- GATGATTGTTCTCCCAGCTGATGAATTGCCGTCGTCGAGTAAACAAATTTTCCTAATCTTTCTGTTCAAGCGCCATCTAC — higher, 0.968 RPM ratio (pull-down/input)
- GATGATTGTTCTCCCAGCTGATGAATTAGACATATCGAGTAAACAAATTTTCCTAATCTTTCTGTTCAAGCGCCATCTAC — higher, 1.06 RPM ratio (pull-down/input)
